A selection: hits, their analogues and other compounds. The true share with any hit is near 7.9%.
HCV inh – blocks hepatitis C virus; Huh7.5.1 HCVcc-Cre infection, luciferase reporter, 44 h; Potency, µM (titrated, usually from 41.8 µM), actives largely listed as inhibitors; 340,000 tested, 3.4% active; AID 651820; active means well fitted inhibition curve with a large enough effect; inconclusive means small, poorly fitted or top-dose-only effect, or another doubt; inactive means no such curve, though single readings can be large or run the other way
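Cells (1,000/well) were plated 4 h before compound, then infected with HCVcc-Cre virus (~0.5 moi). After 44 h further culture, infection was read as luciferase luminescence following a 15 min substrate incubation at room temperature.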
Lassa entry inh – inhibitors of Lassa virus binding or cell entry; Lassa virus pseudotype entry inhibition, cell reporter; 300,000 tested, 1.2% active; Potency, µM (series often up to 37.9 µM), most hits filed as inhibitors; calls by dose curve; tested in HEK293 cells; further: nearly all actives have a fitted effect of over 50% in size
MARV entry inh – Marburg virus entry inhibition; AID 540276; Marburg virus pseudotyped entry inhibition, cell reporter; Potency, µM (top dose mostly 37.8 µM), hits mostly inhibitors; 300,000 tested, 1.8% active; calls by dose curve; tested in HEK293 cells
HCMV antiviral – blocks human cytomegalovirus replication | 410,000 tested, 4.5% active | activity change, negative = inhibition, % at 57.5 µM | HFF cells, HCMV-luciferase reporter, 72 h; hits give low values; in the data active means activity change below about -60%; inconclusive means no clear call, values can overlap the other calls; inactive means above about -39%
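Two-dose cell screen: HFF monolayers treated with compounds and infected with luciferase-expressing HCMV at 1 PFU/cell, 72 h at 37C, then lysed for luciferase measurement.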
FMDV antiviral – foot and mouth disease virus antiviral activity; FMDV antiviral cell-based qHTS; Potency, µM (highest dose often 57.9 µM), usual class: inhibitors; 410,000 tested, 1.2% active; calls by dose curve; tested in HEK293T cells; further: read-out not given here; nearly all actives have a fitted effect of over 45% in size
Numbers stand for hits; i = inactive; ? = inconclusive; nt = no result given; [ ] = dose if it differs, or a comment.

SMILES	HCV inh	Lassa entry inh	MARV entry inh	HCMV antiviral	FMDV antiviral
CC(=O)c1cccc(NS(=O)(=O)c2ccc(C(=O)Nc3ccccc3)cc2)c1	4.5µM	?	?	-76	i
CC1OC(CC(=O)O)CC2=C1C(=O)c1c(O)cccc1C2=O (stereo not given)	0.562µM	0.562µM	0.501µM	i	3.55µM
COc1ccc2c3c(n(C)c2c1)[C@@H](CO)N(C)CC31CN(C(=O)CN2CCOCC2)C1	nt	nt	nt	i	nt
Cc1nnc(SCC(=O)Nc2ccc(S(=O)(=O)N3CCCCC3)cc2)s1	i	i	i	-64.6	i
c1cc(CN2CCCCC2)cc(OCCCNc2nc3ccccc3s2)c1	?	16.4µM	11.6µM	i	i
CN(C)S(=O)(=O)c1ccc2c(c1)C(=O)c1cc(S(=O)(=O)N(C)C)ccc1CC2	nt	nt	nt	i	i
CCCOc1ccc(N2CC(C(=O)Nc3cccc(Cl)c3Cl)CC2=O)cc1 (stereo not given)	nt	i	nt	-88	i
CCCCN(CC)C(=S)Nc1ccc2nc(N3CCN(C)CC3)cc(C)c2c1	?	nt	nt	-72	i
CCOC(=O)N1CCN(C(=O)CN(c2cccc(C)c2)S(=O)(=O)c2ccccc2)CC1	i	i	i	i	i
COc1cc(OC)c2c(-c3cccc(-c4ccc(N(C)C)cc4)c3)cc(=O)oc2c1	?	nt	nt	-72.6	i
Cc1ccc(/C=C/c2nc3ccccc3n2S(=O)(=O)c2cccc(Cl)c2)cc1	nt	?	nt	-81.7	i
COC1=C(C2C(OC)CCC3CCCCC32)C2=C(CCCC2)CC1 (stereo not given)	nt	nt	i	nt	nt
Cc1ccccc1C(=O)Nc1ccccc1OCc1cc(=O)n2ccccc2n1	nt	?	nt	i	i
CCOCCCNC(=O)C(NC(=O)c1ccc(NC(C)=O)cc1)c1ccc(C)cc1 (stereo not given)	i	i	?	i	i
Cc1cccc(C)c1NC(=S)N1CCC(N(C)CC2CCCO2)CC1 (stereo not given)	i	i	i	i	i
CCc1nc(SCC(=O)N2c3ccccc3CC2C)c2c(C)c(C)sc2n1 (stereo not given)	13µM	1.5µM	0.92µM	i	nt
CCCCCOc1ccc(/C=C/C(=O)Nc2sc(C(C)=O)c(C)c2C(=O)OCC)cc1OC	nt	i	nt	i	?
CCN1CCc2c(sc(NC(=O)c3ccc(S(=O)(=O)N4CCOCC4)cc3)c2C(=O)OC)C1	?	?	10µM	i	i
COc1cc(OC)cc(C(=O)N2CCCC(n3cc(C(=O)NCC(C)C)nn3)C2)c1 (stereo not given)	nt	nt	nt	nt	i
CCOC(=O)[C@]12Cc3cc(C)ccc3[C@H]1N(CCC(=O)OC)C(=O)c1cc(OC)ccc12	nt	nt	nt	-109	32µM
COc1ccc(C(=O)NC(=S)NNC(=O)c2ccc3ccccc3n2)cc1	11µM	?	?	-97	i
Cc1ccc2sc(N(CCCN(C)C)C(=O)c3ccc(S(=O)(=O)N(C)Cc4ccccc4)cc3)nc2c1C	3.55µM	?	?	i	31.6µM
O=C(CCn1c(=O)c2cccn2c2cccnc21)NCc1cccc(Br)c1	nt	i	nt	-60.7	i
c1ccc(CCn2nnnc2C(c2cccnc2)N2CCN(c3ccccc3)CC2)cc1 (stereo not given)	i	?	?	-64	nt
CCOC(=O)c1ccccc1NC(=O)CSc1cn(CC(=O)N2CCOCC2)c2ccccc12	nt	i	nt	i	i
SMILES	HCV inh	Lassa entry inh	MARV entry inh	HCMV antiviral	FMDV antiviral
CSc1nnc(C(C)(C)C)c(=O)n1/N=C/c1ccc(C(C)C)cc1	i	i	i	-63.3	i
O=C(O)c1cccc(NS(=O)(=O)c2ccc(-c3ccc(S(=O)(=O)Nc4cccc(C(=O)O)c4)cc3)cc2)c1	i	nt	nt	-72	i
CN1CCN(C2=Nc3ccccc3Oc3ccc(Cl)cc32)CC1	i[8.37 µM]	i	12µM	i	i
CN1CCN(c2nc(-c3ccccc3)nc(-c3ccc(F)cc3)c2C#N)CC1	?	i	11µM	i	i
O=C(CSc1cn(CCNC(=O)c2c(F)cccc2F)c2ccccc12)Nc1ccccc1F	nt	i	?	i	i
C=CC[n+]1c(-c2ccccc2)csc1NC(C)(C)C	i	i	?	i	i
O=C(c1cc(-c2ccccc2)nc2ccccc12)N1CCCC1	i	i	?	i	i
CC1CCc2c(sc3nc(-c4cc5cc(Br)ccc5oc4=O)[nH]c(=O)c23)C1 (stereo not given)	nt	i	nt	?	i
O=C1CCC[C@H]2[C@@H](Cc3ccccc3)[C@H](NCc3cccs3)CC[C@]23CCCN13	nt	nt	nt	i	nt
CSc1ccc(/C=N/Nc2cccc(C(=O)O)c2)cc1	i	0.89µM	?	nt	2.2µM
CCNc1ccc(C(=O)OCC(=O)NC(C)c2ccccc2)cc1[N+](=O)[O-] (stereo not given)	?	i	i	-66.2	i
COc1ccc(N2CCN(C(=O)CSc3ncnc4c3cnn4-c3ccccc3C)CC2)cc1	i	i	i	i	?
CC(C)(C)c1ccc(C(=O)N2CCC(c3noc(-c4ccc(S(=O)(=O)N5CCCC5)cc4)n3)CC2)cc1	nt	i	i	i	i
Cc1ccc(N2C(=O)CCSC23C(=O)N(Cc2ccccc2)c2ccccc23)cc1 (stereo not given)	nt	?	nt	i	i
COC(=O)c1cc2c(s1)-c1cc(F)ccc1OC2	i	?	i	-66	i
O=C(NCc1cccnc1)c1nn(-c2ccccc2F)nc1CO	nt	i	i	i	i
COc1ccc(-c2nc3cnc(Oc4cccc(Cl)c4)nc3n(C3CC3)c2=O)cc1	nt	nt	nt	nt	i
Nc1ncnc2c1nc(SCCO)n2Cc1ccccc1	i	nt	i	-74	i
COc1ccc([C@H]2Cc3cccc(O)c3C(=O)O2)cc1O	?	nt	nt	i	i
CCCCC(=O)Nc1ccc(C2C(=O)c3ccccc3C2=O)cc1	10µM	?	i	i	?
CCC(=O)Nc1sc2c(c1C(N)=O)CCN(C(C)=O)C2	i	nt	nt	i	i
COc1ccc(OC)c(/C=C/c2nc3ccccc3c(=O)n2-c2ccc(F)c(Cl)c2)c1	nt	i	nt	i	i
Cc1cc(C(=O)NC2CCCc3c2cnn3-c2ccc(C)c(C)c2)no1 (stereo not given)	?	nt	nt	i	?
Cn1c(=O)c2[nH]c(CCCCCCCc3nc4ccccc4[nH]3)nc2n(C)c1=O	8.91µM	i	?	-67.1	15.8µM
Cc1cc(C)cc(NC(=O)C2CC23CCN(Cc2ccc4ncccc4c2)CC3)c1 (stereo not given)	nt	nt	nt	nt	i
SMILES	HCV inh	Lassa entry inh	MARV entry inh	HCMV antiviral	FMDV antiviral
CC(=NNC(=S)Nc1cccc(Cl)c1)c1ccccn1	?	1.1µM	0.2µM	-97	i
CCOc1ccc(-n2c(SCC(=O)Nc3ccc(F)cc3)nc3c([nH]c4ccccc43)c2=O)cc1	nt	i	nt	i	i
Cc1ccc(CCNC(=O)c2ccc(Cn3c(=O)c4cccn4c4cccnc43)cc2)cc1	nt	i	nt	-60.0	i
Cc1cccc(N2CCN(S(=O)(=O)c3ccc(F)c(C(=O)Nc4ccc(C(C)C)cc4)c3)CC2)c1C	nt	i	nt	i	i
CC1=C(C(=O)OC2CCCC2)C(c2ccccc2C(F)(F)F)CC(=O)N1 (stereo not given)	nt	i	?	?	?
COc1ccc(C(=O)N2CCN(Cc3ccc4c(c3)OCO4)CC2)cc1[N+](=O)[O-]	?	?	?	-82.6	i
CC(C)(C)c1ccc(C(=O)NCC(c2cccs2)S(=O)(=O)c2cccs2)cc1 (stereo not given)	nt	?	nt	i	i
COC(=O)C1=C(C(=O)OC)[C@@H]2N(C)c3ccccc3[C@@]23C[C@@H](CO)N(C(=O)c2ccc(Br)cc2)C3=N1	nt	nt	i	nt	nt
Cc1nc2ccc(S(=O)(=O)NCC(=O)Nc3ccc(F)cc3F)cc2s1	nt	?	i	i	i
Cc1ccc(-c2nnc(Nc3ccc(OCC(N)=O)cc3)c3ccccc23)cc1S(=O)(=O)N(C)C	nt	i	nt	?	?

Compound activity deposited in PubChem BioAssay by National Center for Advancing Translational Sciences (NCATS).
